Bioassay records: PubChem, National Center for Advancing Translational Sciences (NCATS)
Sampled rows, rich in hits. Any-hit rate of the full collection: about 2.9%.
SNCA viab count: GF-AFC viability counterscreen for inhibitors of alpha-synuclein gene (SNCA) expression; HEK-293-SNCA-luc viability, GF-AFC fluorescence, 24 h; Potency, µM (doses to about 57.1 µM), for the others: at the top dose activity change, negative = cytotoxicity, most hits filed as cytotoxic; hit rate 0.12% among 150,000; AID 1671193, 2021;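 also: potency is read from the fitted curve at half-maximal effect; 0% = DMSO-treated cells and -100% = medium-only wells without cells; nearly all actives have a fitted effect of over 30% in size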
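HEK-293-SNCA-luc cells (1500/well) plated 24 h, then exposed 24 h to a dilution series; GF-AFC added 30 min at 37C, fluorescence 405/540 nm; normalised to medium-only and DMSO wells, Hill fit.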
SNCA expr inhib: Primary qHTS assay for inhibitors of alpha-synuclein gene (SNCA) expression; HEK-293 SNCA-luciferase knock-in, luminescence, 24 h; Potency, µM (top dose mostly 57.2 µM), for the others: at the highest dose activity change, negative = inhibition, actives largely listed as inhibitors; hit rate 0.17% among 140,000; AID 1671194, 2021;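 also: potency is read from the fitted curve at half-maximal effect; plate controls were DMSO cells for no effect and cell-free wells for full effect; nearly all actives have a fitted effect of over 45% in size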
IP6K1 inhibitor: Primary qHTS assay for small molecule inhibitors of Inositol hexaphosphate kinase 1 (IP6K1) | IP6K1 kinase, ADP-Glo luminescence, 2 h; hits give low values | hit rate 0.81% among 140,000 | activity change, % (series mostly up to about 58 µM) | Inositol hexakisphosphate kinase 1 (Homo sapiens), Q92551; in the data active = activity change below about -25%; also: % is scaled to controls: 0 for no effect and ±100 for the full control effect
Target sequence (Q92551 whole entry, looked up): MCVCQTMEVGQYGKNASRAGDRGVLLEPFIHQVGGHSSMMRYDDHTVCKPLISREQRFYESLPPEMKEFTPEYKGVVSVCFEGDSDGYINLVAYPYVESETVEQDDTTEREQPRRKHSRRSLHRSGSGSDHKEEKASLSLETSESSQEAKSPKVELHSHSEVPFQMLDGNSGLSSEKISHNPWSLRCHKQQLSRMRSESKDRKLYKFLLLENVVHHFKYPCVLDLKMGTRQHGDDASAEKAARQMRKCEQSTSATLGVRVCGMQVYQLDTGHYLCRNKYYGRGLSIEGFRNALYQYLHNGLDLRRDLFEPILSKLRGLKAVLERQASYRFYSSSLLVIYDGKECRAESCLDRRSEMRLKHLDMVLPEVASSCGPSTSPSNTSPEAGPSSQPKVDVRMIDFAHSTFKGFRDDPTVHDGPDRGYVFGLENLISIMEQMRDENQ
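ADP-Glo luminescence measures ADP made by human IP6K1 during a 2 h RT reaction with ATP/IP6 (mix at 1.3 mM/130 uM); top library doses 57.5 and 19.1 uM final.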
KDM5B inh: Primary screen for KDM5B Histone Demethylases FDH-coupled qHTS. KDM5B demethylase, FDH-coupled NADH fluorescence (FDH is formaldehyde dehydrogenase). AID 1347165, 2019. hit rate 2.6% among 220,000. Potency, µM (series often up to 57.7 µM), hits mostly inhibitors. Lysine-specific demethylase 5B (Homo sapiens), Q9UGL1; also: potency is read from the fitted curve at half-maximal effect; 0% is about no effect; nearly all actives have a fitted effect of over 70% in size
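Inhibition is measured as reduced NADH fluorescence generation from FDH coupling to formaldehyde release. Truncated KDM5BΔAP at 200 nM final acts on H3K4me3 peptide (12.5 µM in substrate mix) in pH 7.5 HEPES buffer with Tween-20, 30 min, room temperature.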
* hit, by the source's call; i = inactive; ? = inconclusive; . = no result given; [ ] = dose if it differs, or a comment. Unless noted, calls follow the shape of the dose curve; as a rule, active = well fitted curve in the direction sought with a large enough effect; inconclusive = small, poorly fitted or top-dose-only effect, or another doubt; inactive = no such curve, though single readings can be large; an effect the other way counts as inactive or inconclusive.

SMILES | SNCA viab count | SNCA expr inhib | IP6K1 inhibitor | KDM5B inh
O[C@@H]1CCN(c2nccc(C3(c4ccccc4Cl)CCNCC3)n2)C1 | -14% | 12% | 16 | 28µM*
CC(C)C(=O)Nc1ccc(C2(C(=O)N3CCN(c4ccccn4)CC3)CCCCC2)cc1 | 0% | -5% | 8 | 22µM*
CN1C[C@@H]2CC[C@H](CC1=O)N2C(=O)c1cnn2cc(CCO)cnc12 | -4% | -13% | -2 | 32µM*
Cc1ccccc1-c1nccn2c(C3CN(C(=O)c4cc5ccccc5[nH]4)C3)ncc12 | -27%[87.6 µM] | -29%[87.6 µM] | 0 | 50µM*
COc1cccc(NC(=O)CCC2CCN(S(=O)(=O)c3ccccc3)CC2)c1 | 4% | 12% | 23 | 28µM*
COc1ccc(NC(=O)C2CCCN(S(=O)(=O)c3ccc4[nH]c(=O)ccc4c3)C2)cc1OC (centres undefined) | 6% | 19% | 27 | ?
COC[C@@H]1CN(c2cnccn2)C[C@H]1C(=O)NCCc1ccncc1 | 11% | -6% | 7 | 25µM*
Cc1ccc(C(=O)N2C[C@@H](CO)[C@H](c3ccccn3)C2)cc1F | -4% | 2% | 4 | i
COc1ccc2c(c1)OC[C@]1(O)c3cc4c(cc3O[C@H]21)OCO4 | -4% | . | -16 | .
O=C(NCCN1CCCCC1)c1cccnc1N1CC2CC(C1)[C@H]1CCCC(=O)N1C2 (some centres undefined) | -9% | ? | -1 | 28µM*
CCc1noc(-c2cccn3c(CNC(=O)c4ccc5ccccc5n4)nnc23)n1 | -29% | ? | -5 | 20µM*
CC(C)C[C@H](CO)NC(=O)C[C@@H]1c2nc(-c3cccnc3)sc2C[C@@H]2[C@](C)(CO)[C@H](O)CC[C@]21C | -5% | 6% | -12 | 32µM*
O=C(CCc1cc2n(n1)CCCNC2)N1CCCC(c2nnc3ccccn23)C1 (centres undefined) | -10% | 2% | 1 | 11µM*
COc1ccc(-c2cn3c(n2)sc2cc(C(=O)NCCCN4CCCCC4)ccc23)cc1 | ? | -5% | -9 | ?
Cc1ccccc1-c1ncc2c(n1)OCCN(c1ccccc1)C2=O | -3%[87.6 µM] | 10%[87.6 µM] | -18 | i
COc1ccccc1CN1CCc2nc(C(=O)Nc3ccc(Cl)cc3)oc2CC1 | ? | ? | 17 | 35µM*
O=C(N[C@H]1CCN2C(=O)c3cc(-c4cccs4)ccc3NC(=O)[C@H]12)c1cccs1 | -4%[87.6 µM] | 7%[87.6 µM] | -6 | 32µM*
Cc1ccc(CN2CCCCCNC(=O)CC2c2ccccc2)o1 (centres undefined) | 4% | -10% | 6 | 28µM*
COc1ccc2nc3n(c2c1)[C@@H](CNCc1ccccc1)COC3 | -13%[87.6 µM] | 5%[87.6 µM] | -6 | i
Cc1cnc(C(=O)N2CCCC(CCc3cccc(F)c3)C2)cn1 (centres undefined) | 6% | 2% | 10 | i
COCCNC(=O)c1cn2cc(-c3cccc(C(F)(F)F)c3)sc2n1 | 1% | 0% | 1 | .
O=C(c1cc(F)ccc1F)N1CCC2(CC1)N=C(c1ccc(Cl)cc1)NO2 | 2% | -2% | -2 | 22µM*
COc1ccccc1CNC(=O)c1cc2c(s1)-c1ccccc1OC2 | 5% | 132% | 13 | ?
CCn1cc(CN2C[C@@H](COC)[C@H](C(=O)NC3CC3)C2)cn1 | 5% | 20% | 3 | i
Cc1cccc(C)c1NC(=O)CSc1nnc(-c2cccs2)n1-n1cccc1 | . | . | . | i
SMILES | SNCA viab count | SNCA expr inhib | IP6K1 inhibitor | KDM5B inh
Cc1ccc2c(C)c(CCC(=O)Nc3ccccc3)c(=O)oc2c1 | . | . | . | i
COc1ccc(NC(=O)c2cc3c(N4CCSCC4)nc(C)cn3n2)cc1F | -8% | 12% | 13 | 28µM*
CN1Cc2cccn2CC1CNC(=O)c1cnn(C)c1 (centres undefined) | -2% | -12% | 15 | 22µM*
c1ccc(-c2ccnc3nc(C4CC4)nn23)cc1 | 12% | 10% | 7 | 28µM*
S=C(Nc1cccc2ccccc12)N[C@H]1CO[C@H]2[C@@H]1OC[C@H]2OCc1ccccc1 | -27%[87.6 µM] | -19%[87.6 µM] | 3 | 35µM*
O=C(N[C@H](Cc1ccccn1)C1CC(O)C1)c1cccc2c1NCCC2 (some centres undefined) | 7% | 29% | -4 | 32µM*
COCCCNc1nc2c(S(=O)(=O)c3ccc(C)c(C)c3)nnn2c2ccccc12 | 10% | 9% | 20 | 79µM*
COc1ccc(C(=O)N[C@H]2COC[C@H]2Cc2cc(C)no2)c(F)c1F | -4% | -19% | 1 | ?
COc1ccc(-c2cnc(NC(=O)Cc3ccc(F)cc3)c3c2CCO3)cn1 | 6%[87.6 µM] | 48%[87.6 µM] | -7 | ?
O=C(Nc1ccc(Cl)cc1)c1nc2c(o1)CCN(CC1CC1)CC2 | 5%[87.6 µM] | 52%[87.6 µM] | 9 | i
Cc1nn(C)c(C)c1S(=O)(=O)N1CCCC(Cc2nncn2C(C)C)C1 (centres undefined) | 1% | 0% | -3 | i
CCNC(=O)C1CCN(C(=O)c2ccc3nc(-c4ccccc4)cn3c2)C1 (centres undefined) | -3% | 64% | -1 | 28µM*
Cc1noc(-c2ccc3c(c2)OCO3)c1C(=O)NC(C)CCc1ccccc1 (centres undefined) | -1% | -1% | -12 | 28µM*
CS(=O)(=O)N(CC(=O)NCC1CC1)c1cc(C(F)(F)F)ccc1Cl | 7% | . | -3 | .
CC(=O)C(C)=O | 0% | 4% | . | .
COc1ccc(Cl)cc1NC(=O)CCS(=O)(=O)c1nc(-c2cccs2)cc(C(F)(F)F)n1 | -23% | 28µM* | -10 | ?
CC(=O)Nc1ccc(NC(=O)c2cc(-c3ccncc3)cn2Cc2ccccc2C)cc1 | -18% | 30% | -10 | ?
COc1ccc(-c2ccc3c(n2)CN(C)C(=O)CO3)cc1 | -4%[87.6 µM] | 210%[87.6 µM] | -2 | 35µM*
CCCc1cc(C(=O)N2CCC3(CC2)CN(C(C)CCC)C(=O)O3)n[nH]1 (centres undefined) | -6% | -18% | 10 | 28µM*
COc1cccc(-c2cc3c(=O)n(CCNC(=O)C4CCN(C(C)=O)CC4)ccn3n2)c1 | -9% | 22% | -13 | 20µM*
CN(C)C(=O)Cc1c[nH]c2ncc(-c3cccnc3)cc12 | 10%[87.6 µM] | -24%[87.6 µM] | 0 | i
COc1ccccc1NC(=O)Nc1ccc(-c2nnc3n2CCCC3)cc1 | 4% | 60% | 0 | i
COc1ccc(NC(=O)c2ccc(-c3ncc4cnc(C5=CCOCC5)cn34)cc2)cn1 | -13%[87.6 µM] | 5%[87.6 µM] | -18 | 28µM*
